Screens deposited in PubChem BioAssay by National Center for Advancing Translational Sciences (NCATS).
A selection: hits, their analogues and other compounds. The true share with any hit is near 17%.
TDP1 inh: qHTS Assay for Inhibitors of Tyrosyl-DNA Phosphodiesterase (TDP1); Tyrosyl-DNA phosphodiesterase 1 (Homo sapiens), Q9NUW8; actives 0.28% (n = 350,000); recombinant TDP1, AlphaScreen DNA substrate cleavage; Potency, µM (highest dose often 130 µM), without a hit: top-dose activity change, negative = inhibition, actives largely listed as inhibitors; also: % is scaled to controls: 0 for no effect and ±100 for the full control effect; nearly all actives have a fitted effect of over 40% in size
Target sequence (Q9NUW8 whole entry, looked up): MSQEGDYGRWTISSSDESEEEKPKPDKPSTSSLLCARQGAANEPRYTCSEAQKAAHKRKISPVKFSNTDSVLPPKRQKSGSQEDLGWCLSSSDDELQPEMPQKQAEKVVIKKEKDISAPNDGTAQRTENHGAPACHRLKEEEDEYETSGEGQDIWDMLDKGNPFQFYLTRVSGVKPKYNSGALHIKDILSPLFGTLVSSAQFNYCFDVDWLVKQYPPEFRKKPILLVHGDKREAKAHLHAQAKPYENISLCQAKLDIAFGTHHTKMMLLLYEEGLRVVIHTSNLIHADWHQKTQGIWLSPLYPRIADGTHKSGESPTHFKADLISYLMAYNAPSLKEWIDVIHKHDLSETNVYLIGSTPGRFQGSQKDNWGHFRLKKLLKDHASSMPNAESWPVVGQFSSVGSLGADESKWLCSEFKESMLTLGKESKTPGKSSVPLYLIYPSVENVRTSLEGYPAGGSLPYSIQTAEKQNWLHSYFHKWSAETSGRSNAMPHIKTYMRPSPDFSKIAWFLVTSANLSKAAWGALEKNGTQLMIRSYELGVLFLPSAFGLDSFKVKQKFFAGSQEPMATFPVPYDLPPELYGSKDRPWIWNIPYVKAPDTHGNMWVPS
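Enzyme-compound mixtures sat 15 min at room temperature, followed by a 5 min reaction with 15 nM final substrate and 10 min with AlphaScreen beads. Recombinant human Tdp1 was used at 1 nM final.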
TDP1 cell noCPT: qHTS for Inhibitors of human tyrosyl-DNA phosphodiesterase 1 (TDP1): qHTS in cells in absence of CPT. DT40 Tdp1-/- hTDP1 cells, no CPT, ATP luminescence, 48 h. Potency, µM (titrated, usually from 46.2 µM), without a hit: at the highest dose activity change, negative = growth inhibition, hits mostly inhibitors. actives 15% (n = 420,000). AID 686978, 2013; also: % is scaled to controls: 0 for no effect and ±100 for the full control effect; nearly all actives have a fitted effect of over 55% in size
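Cells were dispensed at 400 per well, compounds added by pin tool, plates incubated ≥48 hr at 37 °C, then CellTiter-Glo added for 30 min at room temperature before luminescence reading. Line: DT40 Tdp1-/- complemented with hTDP1; camptothecin omitted.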
DT40 TDP1 CPT: qHTS for Inhibitors of human tyrosyl-DNA phosphodiesterase 1 (TDP1): qHTS in cells in presence of CPT; chicken DT40 Tdp1-/-;hTDP1 cells + 20 nM CPT, ATP luminescence, 48 h; Potency, µM (highest dose often 46.2 µM), for inactives: at the highest dose activity change, negative = growth inhibition, most hits filed as inhibitors; actives 12% (n = 420,000); AID 686979, 2013; also: % is scaled to controls: 0 for no effect and ±100 for the full control effect; nearly all actives have a fitted effect of over 55% in size
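Cell growth measured by CellTiter-Glo luminescence after a minimum 48 h, 37 C compound exposure with 20 nM CPT in Tdp1-knockout DT40 cells stably expressing hTDP1, seeded 400/well; qHTS titration format.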
ClpP mod: qHTS Assay for Activators of ClpP; purified B. subtilis ClpP, FRET peptide cleavage, 20 min; Potency, µM (doses to about 57.5 µM), for the others: top-dose activity change, negative = active; actives 1.9% (n = 340,000); active = well fitted falling curve with a large enough effect; inconclusive = small, poorly fitted or top-dose-only effect; inactive = no such curve, though single readings can be large or run the other way; also: the source files actives as falling curves though it sought activators and does not explain the sign; nearly all actives have a fitted effect of over 65% in size
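ClpP 10 microg/mL final, pH 8 Tris/KCl buffer with BSA, glycerol, Tween-20; compound pinned in; FRET-FV substrate; RT 20 min; Ex320/Em430; ΔFRET vs ADEP 5.8 microM, DMSO, no enzyme.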
Starred values were filed as active, the others as inactive; ? = inconclusive; / = no result given; [ ] = dose if it differs, or a comment. Unless noted, calls follow the shape of the dose curve; as a rule, active = well fitted curve in the direction sought with a large enough effect; inconclusive = small, poorly fitted or top-dose-only effect, or another doubt; inactive = no such curve, though single readings can be large; an effect the other way counts as inactive or inconclusive. Potency is read from the fitted curve at half-maximal effect.

SMILES	TDP1 inh	TDP1 cell noCPT	DT40 TDP1 CPT	ClpP mod
COc1ccc(OC)c(S(=O)(=O)N2CCN(C34CC5CC(CC(C5)C3)C4)CC2)c1	2%	16µM*	?	-1%
Cc1cccc(C)c1N=C1SC(CC(=O)Nc2c(C)cccc2C)C(=O)N1CCc1ccccn1 (stereo not given)	4%	16µM*	?	-3%
CC(C)(C)[C@@H]1CCC(=O)N(CC[C@H](Sc2ccccc2)c2ccccc2)CC1	/	21µM*	16µM*	-2%
Nc1nc(SCC(=O)Nc2c(Br)cc([N+](=O)[O-])cc2Br)n[nH]1	5%	-5%	16%	-1%
Cc1ccc(N(C)C(CNS(=O)(=O)c2ccccc2)c2ccccc2)cc1 (stereo not given)	8%	?	?	-6%
COC(=O)C1C(=O)C=C(N2CCOCC2)CC1(C)C (stereo not given)	2%	-2%	4%	13µM*
O=c1/c(=C/c2ccc([N+](=O)[O-])cc2)sc2n1CCCN=2	6%	13µM*	26µM*	-1%
CN(C)CCCN(C(=O)c1ccco1)c1nc2ccc(Br)cc2s1	7%	23µM*	23µM*	/
CN(CC(=O)Nc1ccc(F)cc1)C(=O)c1cccc(S(=O)(=O)N2CCN(c3ccccc3)CC2)c1	-3%	21µM*	16µM*	0%
C[C@H](CO)N1C[C@H](C)[C@@H](CN(C)C(=O)CC2CC2)Oc2cc(Br)ccc2S1(=O)=O	/	21µM*	?	1%
Cc1nc(NCc2cccc3c2OCO3)sc1-c1ccn(CC2CCCN(C)C2)n1 (stereo not given)	/	-8%	-5%[9.04 µM]	/
CC(C)(C)c1ccc(C(=O)N/N=C/c2cccc(Cl)c2)cc1	7%	16µM*	?	4%
Cc1nnsc1NC(=O)OCc1ccc(C(C)(C)C)cc1	5%	8.2µM*	15µM*	1%
COc1ccccc1/C=C(/C(=O)OCC(=O)Nc1cc(C)ccc1C)c1ccccc1	0%	21µM*	26µM*	/
Fc1ccccc1Nc1c2c(nc3ccccc13)CCC2	4%	21µM*	?	-4%
CC(=O)N1CCCc2cc(S(=O)(=O)N(C)CC(=O)Nc3ccc(F)c(Cl)c3)ccc21	-1%	21µM*	10µM*	0%
Cc1noc(C)c1CSCC(=O)Nc1cc(Cl)ccc1N1CCCCC1	-16%	?	-26%	25µM*
Cc1cc(C)c(/C=N/NC(=O)c2nnn(-c3nonc3N)c2CN2CCC(C)CC2)c(C)c1	-20%	21µM*	?	/
COc1cccc(N(C(=O)CS(=O)CC(=O)Nc2ccc(F)cc2)C(C(=O)NC2CCCCC2)c2cccs2)c1 (stereo not given)	5%	?	?	3%
CCN1CCN(Cc2c(O)ccc3cc(-c4ccc(OC)cc4)c(=O)oc23)CC1	3%	?	?	4%
CN(C)S(=O)(=O)c1cc(NC(=O)COC(=O)c2ccc3c(c2)OCO3)ccc1Cl	-3%	-29%	6%	-10%
CCCCCCCCn1c(=O)c(C(=O)OCC)c(O)c2ccccc21	3%	?	?	?
Cc1cc(C(=O)CSc2nnc(-c3ccccc3F)o2)c(C)n1Cc1cccs1	2%	?	23µM*	-2%
COc1ccc(-c2csc(Nc3ccc(Oc4ccccc4)cc3)n2)cc1	/	16µM*	18µM*	1%
CCCc1c(C(=O)N/N=C/c2ccncc2)nnn1-c1nonc1N	/	-6%	5%	-1%
SMILES	TDP1 inh	TDP1 cell noCPT	DT40 TDP1 CPT	ClpP mod
CC(=O)c1ccc(OCc2cc(C(=O)N3CCOCC3)no2)cc1	3%	-11%	-23%	2%
Cc1cnc(=O)[nH]c1SCc1cccc([N+](=O)[O-])c1	8%	3%	4%	0%
CCC(CC)c1nn2c(=O)cc(COc3ccc(NC(=O)c4cccc(C)c4)cc3)nc2s1	6%	?	1%	-14%
Cc1cccc(C)c1NC(=O)C(c1ccncc1)n1c(=O)c(-c2ccccc2)nc2ccccc21 (stereo not given)	/	?	-12%	4%
CC(OC(=O)c1cccc(-n2cnnn2)c1)c1nc2ccccc2c(=O)[nH]1 (stereo not given)	2%	-3%	-15%	-5%
COc1ccc(N(C(=O)/C=C\C(=O)Nc2ccc(C)cc2)C(C(=O)NCc2ccco2)c2ccc(C)cc2)cc1 (stereo not given)	5%	4.1µM*	6.5µM*	2%
